Shown are actives, neighbours in structure and some others; about 5.9% of the full set was active somewhere.
ATXN2 expr inh – Primary qHTS for Inhibitors of ATXN expression; HEK-293 ATXN2-luciferase reporter, luminescence, 24 h; Potency, µM (highest dose often 57 µM), for the others: top-dose activity change, negative = inhibition, most hits filed as inhibitors; 0.72% of 360,000 active; AID 1745845, 2022; note: % is set by controls: 0 for no effect and ±100 for the full control effect; nearly all actives have a fitted effect of over 55% in size
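qHTS (up to 57 uM final) was run with 24 h compound exposure of reporter cells at 37 °C. Each well was multiplexed: SteadyGlo luminescence measured ATXN2-luciferase expression after a fluorogenic Gly-Phe-AFC viability readout (25 uM final).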
HepG2 viability – qHTS for Inhibitors of TGF-b: Cytotox Counterscreen | HepG2 CAGA-GFP viability, ATP luminescence, 18 h | Potency, µM (series often up to 46.1 µM), for the others: at the top dose activity change, negative = cytotoxicity, usual class: cytotoxic | 0.76% of 410,000 active | AID 588856, 2011
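CellTiter-Glo luminescence gave cytotoxicity after 18 hours at 37 degrees C. The cells were HepG2 CAGA-GFP in 1% FBS DMEM, stimulated with 500 pg/mL TGF-beta after compound addition. %Activity was normalised to no-cell wells (complete cell-killing) and DMSO (no toxicity), and curves were fitted and classified.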
TGFb inhibitor – qHTS for Inhibitors of TGF-b | HepG2 CAGA-GFP TGF-b/SMAD3 reporter, GFP fluorescence, 18 h; TGF-beta stimulated, 500 pg/mL final | Potency, µM (titrated, usually from 46.1 µM), for the others: at the top dose activity, negative = inhibition, usual class: inhibitors | 1.2% of 410,000 active | AID 588855, 2011; note: % is set by controls: 0 for no effect and ±100 for the full control effect; nearly all actives have a fitted effect of over 65% in size
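GFP signal (ex488/em500-530) from TGF-beta-stimulated HEPG2 CAGA-GFP cells, 500 pg/mL final, 18 h at 37 degrees C in DMEM plus 1% FBS, normalized to unstimulated and DMSO-stimulated controls.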
KB-V1 MDR tox – qHTS assay for MDR1-selective chemotherapeutics: Primary screen using the drug-selected MDR subline cells KB-V1. Potency, µM (titrated, usually from 46.1 µM), usual class: cytotoxic. KB-V1 MDR cells viability, CellTiter-Glo, 72 h. 3.4% of 400,000 active; note: % is set by controls: 0 for no effect and ±100 for the full control effect; nearly all actives have a fitted effect of over 60% in size
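Following 72 h at 37 degrees C with compound, KB-V1 cell viability was read by CellTiter-Glo luminescence, medium being phenol-red-free DMEM plus 10% FBS; concentration-response parameters came from normalized, curve-fitted qHTS data.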
ATXN viability – Viability Counterscreen for Primary qHTS for Inhibitors of ATXN expression; S2 cells (HEK-293 line with an ATXN2-luciferase reporter) viability, CellTiter-Fluor protease fluorescence, 24 h; Potency, µM (top dose mostly 56.7 µM), actives largely listed as cytotoxic; 0.49% of 400,000 active; AID 651635, 2014; note: nearly all actives have a fitted effect of over 40% in size
KB-3-1 tox – qHTS assay for MDR1-selective chemotherapeutics: Primary screen using the parental adenocarcinoma cell KB-3-1; KB-3-1 viability, CellTiter-Glo ATP luminescence, 72 h; Potency, µM (highest dose often 46.1 µM), most hits filed as cytotoxic; AID 1347075, 2019; 1.4% of 400,000 active; note: % is set by controls: 0 for no effect and ±100 for the full control effect; nearly all actives have a fitted effect of over 60% in size
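Using CellTiter-Glo luminescence, growth of non-resistant KB-3-1 adenocarcinoma cells is assessed 72 h after pin-tool compound addition at 37 °C. Normalized responses across the concentration series yield fitted curves.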
Numbers without * were called inactive; i = inactive; ? = inconclusive; nt = not tested or not shown; [ ] = dose if it differs, or a comment. Calls come from the whole dose curve; as a rule, active = well fitted curve in the direction sought with a large enough effect; inconclusive = small, poorly fitted or top-dose-only effect, or another doubt; inactive = no such curve, though single readings can be large; an effect the other way counts as inactive or inconclusive. Potency is the fitted concentration of half-maximal effect.

SMILES	ATXN2 expr inh	HepG2 viability	TGFb inhibitor	KB-V1 MDR tox	ATXN viability	KB-3-1 tox
O=C(CN1CCN(c2ccc(Cl)cc2)CC1)Nc1ccc(Cl)c(C(F)(F)F)c1	?	-40%	10µM*	i	?	i
COc1ccc(CN(CC2CCCO2)C(=O)CN2C(=O)C(C)Oc3ccc(C)cc32)cc1OC (stereo not given)	-5%	-19%	0%	?	i	i
Cc1cccc(OCC(=O)NCC(=O)N/N=C/c2cc(Br)cc(Br)c2O)c1	14µM*	-15%	-4%	i	i	?
COCCn1c(-c2ccc(C)cc2)nc2oc3cc(OC)ccc3c(=O)c2c1=O	nt	-16%	-2%	i	i	i
CCc1nnc(NC(=O)C2CCCN(c3nc4ccccc4s3)C2)s1 (stereo not given)	-3%	4%	15%	15µM*	i	i
O=C(COc1cccc2cccnc12)N/N=C/c1ccccc1O	-39%	-12%	-1%	12µM*	i	?
CCN(CC)C(=O)c1sc2c(c1C)c(=O)n(Cc1ccccc1)c(=O)n2Cc1c(C)cc(C)cc1C	2%	-22%	?	i	i	i
CC(C)=CNNC(=O)c1ccc(O)cc1	nt	-4%	-4%	i	nt	i
COc1ccc(-c2cc(NC=O)c3ncc(-c4ccc(OC)c(OC)c4)n3c2)cc1OC	-13%	-17%	2%	?	i	?
CCOC(=O)C1CCN(C2=NC(=O)/C(=C/c3ccc(Cl)cc3)S2)CC1	-4%	-5%	0%	i	i	i
Cc1ccc(S(=O)(=O)N2CCCCC2C(=O)N2CCN(Cc3ccccc3)CC2)cc1 (stereo not given)	-8%	-10%	-1%	4.6µM*	i	?
c1cncc(OC2CCN(Cc3ccc4c(c3)CN(Cc3nc5ccccc5s3)CCO4)CC2)c1	nt	nt	nt	nt	i	nt
c1ccc(CSc2nnc(SCc3ccccn3)s2)nc1	21%	3%	8%	16µM*	i	i
O=S(=O)(c1cccc(-c2nc3ccccc3s2)c1)N1CCOCC1	2%	-19%	27%	16µM*	i	?
N#Cc1ccc(Nc2nc(-c3ccc(O)cc3O)cs2)cc1C(F)(F)F	25µM*	-110%	?	?	22µM*	?
CCOc1ccc(NC(=O)CSc2nc3c(oc4ccccc43)c(=O)n2-c2cc(C)cc(C)c2)cc1	10%	0%	?	?	i	?
CC1(C)OC(=O)C2(Cc3ccccc3N3CCC(c4ccccc4)CC32)C(=O)O1 (stereo not given)	nt	4%	25%	i	nt	i
CCOC(=O)c1c(C)[nH]c(C)c1C(=O)CSc1nc2ccccc2c(=O)n1-c1ccc(CC)cc1	?	-3%	?	7.3µM*	i	23µM*
CCN(CC(=O)Nc1ccccc1C(F)(F)F)C(=O)c1oc2c(Cl)cccc2c1C	-7%	0%	-9%	18µM*	i	i
Cc1ccc(CNC(=O)c2c[nH]n3c(=O)c(Cc4ccc(Cl)cc4)c(C)nc23)cc1	-22%	13µM*	?	i	i	i
O=[N+]([O-])c1ccc(Oc2ccc(S(=O)(=O)Nc3ccccc3)cc2)cc1	-14%	-24%	3%	i	i	?
O=S(=O)(c1ccc(Cl)cc1)c1nc(-c2ccco2)oc1SCc1ccccc1F	-17%	-1%	-11%	i	i	i
CCCCCCCCCOC(=O)CNc1nc(C#N)nc(NCC(=O)OCCCCCCCCC)n1	nt	17%	7%	i	nt	?
CC1(C)CC(=O)c2c(C(F)(F)F)nn(-c3ccc(C(N)=O)c(NC4CCC(O)CC4)c3)c2C1 (stereo not given)	0.097µM*	nt	nt	nt	nt	nt

High-throughput results (PubChem)
